Experimental data reported in PubChem BioAssay (NCI).
Compounds without any hit were thinned out: in the full panel of roughly 79,000, 15% have a hit. Activity calls are given as the source filed them. Rule as the data show it: active = growth inhibition above about 70%; inactive = the rest.

Assays:
[1] = NCI Yeast Anticancer Drug Screen. Data for the wt1 strain (AID 149);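 also: 0% = growth of vehicle-treated wt1 cultures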; conditions: S. cerevisiae wt1 strain (SPY 50644) growth inhibition, active compounds read high
How it was run: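 Compounds are added to wt1 yeast cultures. Growth is then measured. Inhibition is expressed relative to vehicle-treated controls.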

[2] = NCI Yeast Anticancer Drug Screen. Data for the rad50EPP+ strain (AID 151);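 also: 0% = growth of vehicle-treated control cultures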; conditions: S. cerevisiae rad50 mutant strain, active compounds read high
How it was run: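 One strain with a rad50 alteration (rad50EPP+) was compound-treated, its growth then compared to that of vehicle controls.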

[3] = NCI Yeast Anticancer Drug Screen. Data for the rad50 strain (AID 155);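 also: 0% = growth of vehicle-only cultures of the same strain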; conditions: S. cerevisiae rad50 strain growth inhibition, active compounds read high
How it was run: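 Inhibition values express reduced yeast growth in compound-treated cultures relative to vehicle-treated controls.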

[4] = NCI Yeast Anticancer Drug Screen. Data for the mec2-1 strain (AID 157); conditions: S. cerevisiae mec2-1 strain, active compounds read high
How it was run: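 Test agents were screened against the mec2-1 yeast strain, with defined DNA repair or cell cycle alteration. Growth was scored as inhibition against vehicle-only controls.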

[5] = NCI Yeast Anticancer Drug Screen. Data for the rad14 strain (AID 159);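 also: 0% = growth of vehicle-treated control cultures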; conditions: S. cerevisiae rad14 strain growth inhibition, active compounds read high
How it was run: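 A mutant yeast strain defective in DNA damage repair is treated with compound; inhibition of its growth is scored against untreated, vehicle-exposed cultures.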

[6] = NCI Yeast Anticancer Drug Screen. Data for the sgs1 mgt1 strain (AID 161);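 also: 0% = growth of cultures given vehicle only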; conditions: S. cerevisiae sgs1 mgt1 strain, active compounds read high
How it was run: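 Genetically altered yeast, compound exposure, growth inhibition relative to vehicle.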

[7] = NCI Yeast Anticancer Drug Screen. Data for the CLN2oe strain (AID 163);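 also: 0% = growth of vehicle-only control cultures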; conditions: S. cerevisiae CLN2oe strain, active compounds read high
How it was run: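 Here, growth inhibition in a cell-cycle-altered yeast strain after compound exposure was quantified against vehicle control growth.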

[8] = NCI Yeast Anticancer Drug Screen. Data for the cln2 rad14 strain (AID 165);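 also: 0% = growth equal to vehicle treated cultures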; conditions: S. cerevisiae cln2 rad14 strain, active compounds read high
How it was run: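 Growth of compound-exposed yeast (cln2 rad14 genotype) measured and expressed as inhibition relative to vehicle.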

[9] = NCI Yeast Anticancer Drug Screen. Data for the bub3 strain (AID 167); conditions: S. cerevisiae bub3 mutant strain, active compounds read high
How it was run: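 Steps: expose the mutant yeast strain to compound; grow alongside vehicle-treated cultures; measure growth; express inhibition against the vehicle cultures.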

[10] = NCI Yeast Anticancer Drug Screen. Data for the wt2 strain (AID 169);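 also: 0% = growth of vehicle-treated yeast cultures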; conditions: S. cerevisiae wt2 strain growth inhibition, active compounds read high
How it was run: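 Genetically defined yeast strains from a DNA-repair/cell-cycle panel were used. Compound-exposed yeast growth was measured, and the inhibition was calculated relative to vehicle treatment.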

[11] = NCI Yeast Anticancer Drug Screen. Data for the mlh1 strain (AID 171);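 also: 0% = growth of vehicle-treated control cultures of the same strain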; conditions: S. cerevisiae mlh1 strain growth inhibition, active compounds read high
How it was run: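 Here the genetically defined yeast mutant is grown with each compound, and the extent to which its growth falls below that of vehicle-exposed cells is reported.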

[12] = NCI Yeast Anticancer Drug Screen. Data for the sgs1 strain (AID 173);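 also: 0% = growth of vehicle-only control cultures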; conditions: S. cerevisiae sgs1 mutant, active compounds read high
How it was run: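 Relative growth inhibition, referenced to vehicle, was determined in a yeast strain with a defined alteration affecting DNA damage repair or cell cycle control after compound exposure.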

[13] = NCI Yeast Anticancer Drug Screen. Data for the mlh1 rad18 strain (AID 175); conditions: S. cerevisiae mlh1 rad18 strain growth inhibition, active compounds read high
How it was run: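 In this whole-cell yeast screen, a strain with altered DNA damage repair is challenged with compound, and its growth is measured against matched vehicle-treated controls.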

[14] = NCI Yeast Anticancer Drug Screen. Data for the rad18 strain (AID 177); conditions: S. cerevisiae rad18 mutant growth inhibition, active compounds read high
How it was run: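 Screen uses a yeast strain with a defined lesion in DNA damage repair; compound effect is read as loss of growth compared to untreated vehicle cultures.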

[15] = at 5.0 µM (retest, dose inferred, filed as 0.5)
[16] = at 50.0 µM (retest, dose inferred, filed as 5.0)

Measured: growth inhibition

CN(C)CC1CCCc2ccccc2C1=O (stereo not drawn)
inactive: [1]; at 1.2 µM 1% | [1]; at 3.7 µM -11% | [1]; at 11.0 µM -1% | [1]; at 33.0 µM 9% | [1]; at 100.0 µM 53% | [2]; at 1.2 µM 6% | [2]; at 3.7 µM -4% | [2]; at 11.0 µM 26% | [3]; at 1.2 µM -5% | [3]; at 3.7 µM -2% | [3]; [15] -14% | [3]; at 11.0 µM 5% | [3]; at 33.0 µM 41% | [3]; [16] 40% | [3]; at 50.0 µM 66.2% | [4]; at 1.2 µM -4% | [4]; at 3.7 µM -12% | [4]; [15] -11% | [4]; at 11.0 µM -7% | [4]; at 33.0 µM 20% | [4]; [16] -2% | [4]; at 50.0 µM 23.4% | [5]; at 1.2 µM -6% | [5]; at 3.7 µM -13% | [5]; at 11.0 µM 3% | [5]; at 33.0 µM 12% | [6]; [15] -1% | [6]; [16] 22% | [6]; at 50.0 µM 50.3% | [7]; at 1.2 µM -7% | [7]; at 3.7 µM 1% | [7]; at 11.0 µM 22% | [7]; at 33.0 µM 14% | [8]; [15] -10% | [8]; [16] 20% | [8]; at 50.0 µM 5.05% | [9]; at 1.2 µM 24% | [9]; at 3.7 µM 23% | [9]; [15] -25% | [9]; at 11.0 µM 19% | [9]; at 33.0 µM 28% | [9]; [16] 40% | [9]; at 50.0 µM 32.3% | [10]; at 1.2 µM -32% | [10]; at 3.7 µM -31% | [10]; at 11.0 µM -36% | [10]; at 33.0 µM -1% | [11]; at 1.2 µM 23% | [11]; at 3.7 µM 28% | [11]; at 11.0 µM 29% | [12]; at 1.2 µM -15% | [12]; at 3.7 µM -12% | [12]; at 11.0 µM 12% | [12]; at 33.0 µM 32% | [13]; [15] 13% | [13]; [16] 66% | [14]; at 1.2 µM -14% | [14]; at 3.7 µM 7% | [14]; at 11.0 µM 2% | [14]; at 33.0 µM 38%
active: [2]; at 33.0 µM 76% | [2]; at 100.0 µM 97% | [3]; at 100.0 µM 91% | [4]; at 100.0 µM 85% | [5]; at 100.0 µM 81% | [7]; at 100.0 µM 89% | [9]; at 100.0 µM 95% | [10]; at 100.0 µM 76% | [11]; at 33.0 µM 76% | [11]; at 100.0 µM 95% | [12]; at 100.0 µM 84% | [13]; at 50.0 µM 70.2% | [14]; at 100.0 µM 85%
